Results filed as inconclusive are left out. Unmarked numbers belong to inactive results. Active and inactive are the calls of the source. Calls follow the shape of the dose curve; as a rule, active = well fitted inhibition curve with a large enough effect; inconclusive = small, poorly fitted or top-dose-only effect; inactive = no such curve, though single readings can be large or run the other way.
% is scaled to controls: 0 for no effect and ±100 for the full control effect; potency is read from the fitted curve at half-maximal effect.

This assay is described as follows: qHTS to identify inhibitors of the type 1 interferon - major histocompatibility complex class I in skeletal muscle: Secondary screen by immunofluorescence. Also: nearly all actives have a fitted effect of over 70% in size.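 As to activity change, negative = inhibition: digitonin at 100 µM served as the cytotoxic control.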 Conditions: C25cl48 myoblasts, IFN-b induced HLA-ABC immunofluorescence, 24 h, Viability; series mostly up to 49.8 µM; activity change, negative = inhibition: at the top concentration. Put shortly:
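HLA-ABC immunofluorescence, with nuclear and cell-body stains, was quantified by laser scanning cytometry. Read-out followed 24 h of IFN-beta (4.0 ng/ml) stimulation of C25cl48 human myoblasts with compounds titrated 1:3 over 11 points from 50 uM, with ruxolitinib as inhibitor control.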
On to `C/C(=C\c1csc(C)n1)[C@@H]1C[C@@H]2O[C@]2(C)CCC[C@H](C)[C@H](O)[C@@H](C)C(=O)C(C)(C)[C@@H](O)CC(=O)O1`, for which the “activity change, negative = inhibition” value was -0.361%.

In the case of `C/C1=C/C[C@@H](/C(C)=C/c2csc(C)n2)OC(=O)C[C@H](O)C(C)(C)C(=O)[C@H](C)[C@@H](O)[C@@H](C)CCC1`, the “activity change, negative = inhibition” value was -13.6%.

As for `CC(C)(O)/C=C\C(=O)[C@](C)(O)[C@H]1[C@H](O)C[C@]2(C)[C@@H]3CC=C4[C@@H](C=C(O)C(=O)C4(C)C)[C@]3(C)C(=O)C[C@@]12C`, the Potency is 16.2 µM (active).

Regarding `COc1cccc2c1C(=O)c1c(O)c3c(c(O)c1C2=O)C[C@@](O)(C(=O)CO)CC3OC1CC(N2CCOC(OC)C2)C(O)C(C)O1` (stereo not given in full), the “activity change, negative = inhibition” value was 1.3%.

As to `Cc1[nH]ncc1-c1cc2nc([C@@H]3CC4CCN3CC4)[nH]c(=O)c2s1`, the “activity change, negative = inhibition” value was 6.86%.

For the compound `CC(C)(C)c1cc(C=C(C#N)C#N)cc(C(C)(C)C)c1O`, the “activity change, negative = inhibition” value was 2.35%.

Take `O=C1/C(=C\c2ccccc2)C[C@@]2(O)[C@H]3Cc4ccc(O)c5c4[C@@]2(CCN3CC2CC2)[C@H]1O5`: the Potency was 10.2 µM (active).

With `C[C@@H]1O[C@@H](O[C@@H]2C=C3CC[C@@H]4[C@H](CC[C@]5(C)[C@@H](c6ccc(=O)oc6)CC[C@]45O)[C@@]3(C)CC2)[C@H](O)[C@H](O)[C@H]1O`, the “activity change, negative = inhibition” value is 14.8%.

With `CC(C)[C@]12O[C@H]1[C@@H]1O[C@]13[C@]1(O[C@H]1C[C@H]1C4=C(CC[C@@]13C)C(=O)OC4)[C@@H]2O`, the “activity change, negative = inhibition” value is 7.8%.

For `O=c1[nH]c2ccc(Cl)cc2c(N[C@@H]2CN3CCC2CC3)c1-c1nc2ccccc2[nH]1`, the Potency was 4.58 µM (active).

As to `COC(=O)[C@@]12OC[C@]34[C@H]([C@@H](O)[C@@H]1O)[C@@]1(C)CC(=O)C(O)=C(C)[C@@H]1C[C@H]3OC(=O)[C@H](OC(=O)/C=C(\C)C(C)C)[C@@H]24`, the “activity change, negative = inhibition” value was 3.25%.

Consider `COC(=O)[C@]12CCC(C)(C)C[C@H]1[C@H]1C(=O)C=C3[C@@]4(C)C=C(C#N)C(=O)C(C)(C)[C@@H]4CC[C@@]3(C)[C@]1(C)CC2`, for which the Potency is 3.64 µM (active).

Regarding `C=C(C)[C@@H]1CCC(C)=C[C@H]1c1c(O)cc(CCCCC)cc1O`, the Potency was 25.7 µM (active).

With `CC(=O)OC[C@H]1O[C@@H]([S-])[C@H](OC(C)=O)[C@@H](OC(C)=O)[C@@H]1OC(C)=O.CC[PH+](CC)CC.[Au]`, the Potency is 1.62 µM (active).

For `Cc1sc2c(c1C)C(c1ccc(Cl)cc1)=N[C@@H](CC(=O)Nc1ccc(O)cc1)c1nnc(C)n1-2`, the “activity change, negative = inhibition” value was 23.5%.

As for `O=[N+]([O-])/C=C/c1ccc2c(c1)OCO2`, the Potency is 11.5 µM (active).

Take `Cc1sc2c(c1C)C(c1ccc(Cl)cc1)=N[C@@H](CC(N)=O)c1nnc(C)n1-2`: the “activity change, negative = inhibition” value is 5.41%.

On to `CC[C@@]1(O)C(=O)OCc2c1cc1n(c2=O)Cc2cc3ccccc3nc2-1`, for which the Potency result was “inactive”.

`CCn1cnc2c(Nc3cccc(Cl)c3)nc(N[C@@H]3CCCC[C@@H]3N)nc21`: the Potency is 25.7 µM (active).

With `CC(C)[C@]12O[C@H]1[C@@H]1O[C@@]13[C@@]1(C)CCC4=C(COC4=O)[C@@H]1C[C@@H]1O[C@@]13C2=O`, the “activity change, negative = inhibition” value was 3.97%.

On to `CC1=C(O)C(=O)C=C2C1=CC=C1[C@@]2(C)CC[C@@]2(C)[C@@H]3C[C@](C)(C(=O)O)CC[C@]3(C)CC[C@]12C`, for which the Potency is 5.76 µM (active).

Take `CN(C)c1cc2c(cc1Sc1nc3c(N)nccc3n1CCNCC(C)(C)C)OCO2`: the “activity change, negative = inhibition” value was 3.61%.

Turning to `C[C@@H]1O[C@@H](O[C@H]2C[C@@H](O)[C@]3(CO)[C@H]4[C@H](O)C[C@]5(C)[C@@H](C6=CC(=O)OC6)CC[C@]5(O)[C@@H]4CC[C@]3(O)C2)[C@H](O)[C@H](O)[C@H]1O`, the “activity change, negative = inhibition” value was 1.82%.

As for `Cc1sc2c(c1C)C(c1ccc(Cl)cc1)=N[C@@H](CC(=O)OC(C)(C)C)c1nnc(C)n1-2`, the “activity change, negative = inhibition” value is 31.9%.

Take `CC1(C)CC[C@]2(NC(=O)C(C)(F)F)CC[C@]3(C)[C@H](C(=O)C=C4[C@@]5(C)C=C(C#N)C(=O)C(C)(C)[C@@H]5CC[C@]43C)[C@@H]2C1`: the Potency was 4.08 µM (active).
